Measured values as given in the supplement of paper PMC9801561.
± gives the standard deviation of the averaged measurements.

Legend:
[1] = system: Escherichia coli Nissle 1917; assay: area under OmniLog respiration curve over 48 h (OmniLog units x h); higher = more growth / nutrient utilisation; extreme values may be limits of the assay; details: incubation: 48 h, 37 °C
[2] = system: Escherichia coli Nissle 1917; assay: DuctApe activity index of respiration/growth curve (0 no growth to 9 maximum) (index 0-9); higher = more growth / nutrient utilisation, active = 3 or more; extreme values may be limits of the assay; details: incubation: 48 h, 37 °C
[3] = nutrient role: sole phosphorus source (pyruvate carbon)
[4] = nutrient role: C-Source, carboxylic acid
[5] = nutrient role: C-Source, carbohydrate
[6] = nutrient role: sole sulfur source (pyruvate carbon)
[7] = nutrient role: sole nitrogen source (pyruvate carbon)
[8] = nutrient role: C-Source, alcohol
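Wherever DuctApe activity index of respiration/growth curve (0 no growth to 9 maximum) is given: biolog PM4 phosphorus and sulfur plates, tetrazolium violet dye reduction read in the OmniLog every 15 min, kinetic curves scored by DuctApe, each plate run in triplicate.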

NC(=O)OP(=O)(O)O [Carbamyl Phosphate]
area under OmniLog respiration curve [1, 3]: 9480 ± 480
DuctApe activity index [2, 3]: 9 (active)

O=C(O)C(O)C(O)C(=O)O (stereo not given) [m-Tartaric acid]
area under OmniLog respiration curve [1, 4]: 4.72
DuctApe activity index [2, 4]: 0 (inactive)

O[C@@H]1[C@@H](O)[C@@H](O)CO[C@H]1O [L-Arabinose]
area under OmniLog respiration curve [1, 5]: 8240 ± 430
DuctApe activity index [2, 5]: 8 (active)

CSCCC(NC(C)=O)C(=O)O (racemic) [N-Acetyl-D,L-Methionine]
area under OmniLog respiration curve [1, 6]: 5080 ± 220
DuctApe activity index [2, 6]: 7 (active)

O=c1ccn([C@@H]2O[C@H](CO)[C@@H](O)[C@H]2OP(=O)(O)O)c(=O)[nH]1 [Uridine 2`-Monophosphate]
area under OmniLog respiration curve [1, 3]: 6560 ± 4400
DuctApe activity index [2, 3]: 7 (active)

O=C(O)CCC(=O)C(=O)O [a-Ketoglutaric acid]
area under OmniLog respiration curve [1, 4]: 5770 ± 360
DuctApe activity index [2, 4]: 6.67 (active)

Nc1nc2c(ncn2[C@@H]2O[C@H](CO)[C@@H](OP(=O)(O)O)[C@H]2O)c(=O)[nH]1 [Guanosine 3`-Monophosphate]
area under OmniLog respiration curve [1, 3]: 9730 ± 510
DuctApe activity index [2, 3]: 9 (active)

O=C(CO)[C@@H](O[C@H]1O[C@H](CO)[C@@H](O)[C@H](O)[C@H]1O)[C@H](O)[C@H](O)CO [Turanose]
area under OmniLog respiration curve [1, 5]: 532 ± 350
DuctApe activity index [2, 5]: 0.333 (inactive)

C[C@@H](O)[C@H](O)[C@H](O)[C@@H](O)C=O [D-Fucose]
area under OmniLog respiration curve [1, 5]: 21 ± 25
DuctApe activity index [2, 5]: 0 (inactive)

C[C@H](CCC(=O)NCCS(=O)(=O)O)[C@H]1CC[C@H]2[C@@H]3[C@H](O)C[C@@H]4C[C@H](O)CC[C@]4(C)[C@H]3C[C@H](O)[C@]12C [Taurocholic acid]
area under OmniLog respiration curve [1, 6]: 2500 ± 890
DuctApe activity index [2, 6]: 4 (active)

NC(=O)CCC(=O)O [Succinamic acid]
area under OmniLog respiration curve [1, 4]: 9.14 ± 6
DuctApe activity index [2, 4]: 0 (inactive)

CCCCS(=O)(=O)O [Butane Sulfonic acid]
area under OmniLog respiration curve [1, 6]: 7820 ± 190
DuctApe activity index [2, 6]: 8 (active)

O=C(O)Cc1ccc(O)cc1 [p-Hydroxyphenyl Acetic acid]
area under OmniLog respiration curve [1, 4]: 40.5 ± 54
DuctApe activity index [2, 4]: 0 (inactive)

OC[C@H]1O[C@H](OC[C@H]2O[C@H](O[C@]3(CO)O[C@H](CO)[C@@H](O)[C@@H]3O)[C@H](O)[C@@H](O)[C@@H]2O)[C@H](O)[C@@H](O)[C@H]1O [D-Raffinose]
area under OmniLog respiration curve [1, 5]: 6090 ± 450
DuctApe activity index [2, 5]: 7 (active)

OC[C@H]1O[C@H](O[C@H]2[C@H](O)[C@@H](O)[C@H](O)O[C@@H]2CO)[C@H](O)[C@@H](O)[C@@H]1O [Maltose]
area under OmniLog respiration curve [1, 5]: 7970 ± 810
DuctApe activity index [2, 5]: 7.67 (active)

N[C@@H](CSC[C@H](N)C(=O)O)C(=O)O [Lanthionine]
area under OmniLog respiration curve [1, 6]: 7490 ± 330
DuctApe activity index [2, 6]: 8 (active)

C[C@H](N)C(=O)N[C@@H](CCC(=O)O)C(=O)O
area under OmniLog respiration curve [1, 7]: 8550 ± 1300
DuctApe activity index [2, 7]: 8.33 (active)

CC(=O)C(C)=O [2,3-Butanedione]
area under OmniLog respiration curve [1, 8]: 19 ± 14
DuctApe activity index [2, 8]: 0 (inactive)

O[C@@H]1[C@H](O)[C@H](O)CO[C@H]1O [D-Ribose]
area under OmniLog respiration curve [1, 5]: 9520 ± 880
DuctApe activity index [2, 5]: 8.67 (active)

OCC1(O)OC[C@H](O)[C@@H](O)[C@@H]1O (stereo partly drawn) [L-Sorbose]
area under OmniLog respiration curve [1, 5]: 6370 ± 540
DuctApe activity index [2, 5]: 7 (active)
